# Where “and” joins values, the source holds several entries; their conditions need not be identical. Identical values can stand only once. In all, about 290,000 compounds went through this assay and about 570 (0.2%) were called active. Another 1% or so got no clear call; they are omitted. Rule as the data show it: active = inhibition mostly above about 51% (no sharp cut-off); inconclusive = no clear call, values can overlap the other calls; inactive = mostly below about 53%. Shown is part of a subset that was picked to be rich in actives.
# Biological target: Voltage-dependent N-type calcium channel subunit alpha-1B (Homo sapiens) (UniProt Q00975)
# Test: inhibitors of Mint1-CaV2.2 protein interaction, biochemical, HTRF (AID 2073)
# Details: at 20 µM, stronger effect = higher value
# [1] = measured here: average of repeat tests
# Sequence of Voltage-dependent N-type calcium channel subunit alpha-1B (Homo sapiens) (Q00975 whole entry, looked up): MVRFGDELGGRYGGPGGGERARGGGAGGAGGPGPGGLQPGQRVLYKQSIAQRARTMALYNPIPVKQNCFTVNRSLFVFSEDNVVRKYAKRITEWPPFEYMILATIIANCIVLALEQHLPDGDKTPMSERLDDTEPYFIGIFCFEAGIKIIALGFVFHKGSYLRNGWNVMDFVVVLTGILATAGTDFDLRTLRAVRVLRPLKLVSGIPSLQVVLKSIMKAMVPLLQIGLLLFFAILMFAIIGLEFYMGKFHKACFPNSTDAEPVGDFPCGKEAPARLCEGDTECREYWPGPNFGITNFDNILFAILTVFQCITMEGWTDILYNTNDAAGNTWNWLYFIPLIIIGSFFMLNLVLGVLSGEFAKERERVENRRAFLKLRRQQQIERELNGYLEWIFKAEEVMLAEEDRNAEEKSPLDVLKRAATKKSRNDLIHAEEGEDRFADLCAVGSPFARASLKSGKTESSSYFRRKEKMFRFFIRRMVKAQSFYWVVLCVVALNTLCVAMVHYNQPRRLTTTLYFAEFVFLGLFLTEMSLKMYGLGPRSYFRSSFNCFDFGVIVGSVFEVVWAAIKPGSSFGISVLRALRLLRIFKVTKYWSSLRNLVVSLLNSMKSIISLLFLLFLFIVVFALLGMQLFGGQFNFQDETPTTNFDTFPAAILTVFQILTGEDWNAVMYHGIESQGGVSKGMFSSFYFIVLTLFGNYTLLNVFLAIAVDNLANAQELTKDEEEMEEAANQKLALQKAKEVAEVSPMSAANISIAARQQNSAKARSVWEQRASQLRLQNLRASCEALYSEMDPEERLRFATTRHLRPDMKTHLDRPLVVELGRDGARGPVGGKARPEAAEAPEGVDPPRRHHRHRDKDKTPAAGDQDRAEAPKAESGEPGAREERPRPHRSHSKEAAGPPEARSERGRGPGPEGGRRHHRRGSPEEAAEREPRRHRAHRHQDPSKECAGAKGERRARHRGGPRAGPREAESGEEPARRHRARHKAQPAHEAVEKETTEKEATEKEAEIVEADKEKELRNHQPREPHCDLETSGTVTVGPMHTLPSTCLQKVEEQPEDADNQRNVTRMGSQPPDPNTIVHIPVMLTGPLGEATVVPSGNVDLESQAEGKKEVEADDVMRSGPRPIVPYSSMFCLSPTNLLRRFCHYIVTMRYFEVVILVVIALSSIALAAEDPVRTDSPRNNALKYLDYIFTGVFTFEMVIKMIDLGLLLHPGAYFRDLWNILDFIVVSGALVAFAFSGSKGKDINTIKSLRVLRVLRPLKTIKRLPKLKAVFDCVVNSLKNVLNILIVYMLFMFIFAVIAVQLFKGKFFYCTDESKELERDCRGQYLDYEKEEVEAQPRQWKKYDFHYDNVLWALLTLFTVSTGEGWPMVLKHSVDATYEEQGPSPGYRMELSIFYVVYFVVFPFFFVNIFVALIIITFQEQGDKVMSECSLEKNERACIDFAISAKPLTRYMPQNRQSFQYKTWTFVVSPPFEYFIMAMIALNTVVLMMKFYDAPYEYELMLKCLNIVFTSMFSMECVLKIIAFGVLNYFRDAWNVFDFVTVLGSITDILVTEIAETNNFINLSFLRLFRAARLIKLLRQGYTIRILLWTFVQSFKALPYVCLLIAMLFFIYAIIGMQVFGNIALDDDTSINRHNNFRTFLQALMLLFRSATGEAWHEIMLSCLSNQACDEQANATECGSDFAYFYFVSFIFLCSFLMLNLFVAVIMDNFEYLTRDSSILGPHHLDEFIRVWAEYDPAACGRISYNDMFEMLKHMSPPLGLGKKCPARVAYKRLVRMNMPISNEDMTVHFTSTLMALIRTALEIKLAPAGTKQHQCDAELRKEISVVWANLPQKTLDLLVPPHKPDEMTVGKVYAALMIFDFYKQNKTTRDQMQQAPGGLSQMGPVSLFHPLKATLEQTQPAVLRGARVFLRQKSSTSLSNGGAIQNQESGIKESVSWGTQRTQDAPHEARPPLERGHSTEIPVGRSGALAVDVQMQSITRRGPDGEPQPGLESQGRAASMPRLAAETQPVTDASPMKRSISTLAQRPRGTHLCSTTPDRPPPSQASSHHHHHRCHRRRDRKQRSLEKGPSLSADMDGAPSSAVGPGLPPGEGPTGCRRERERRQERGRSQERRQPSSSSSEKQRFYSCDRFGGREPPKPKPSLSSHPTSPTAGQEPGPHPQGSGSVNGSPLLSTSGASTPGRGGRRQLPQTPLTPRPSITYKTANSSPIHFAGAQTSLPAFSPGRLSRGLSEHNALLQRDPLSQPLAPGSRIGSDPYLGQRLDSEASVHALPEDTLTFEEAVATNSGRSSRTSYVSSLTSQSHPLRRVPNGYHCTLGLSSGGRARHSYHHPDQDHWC
Compound,inhibition,inhibition [1] [%]
CC(C)(C)c1cc(N)on1,-7.8% (inactive),
OC1CNCc2cc3c(cc21)OCCO3 (stereo not given),-5.4% (inactive),
O=C(c1cccc(C(=O)N(c2ccccn2)C2CCCCC2)c1)N(c1ccccn1)C1CCCCC1,-10.9% (inactive),
CSc1cccc(NC(=O)C2CCN(C(=O)c3ccccc3C)CC2)c1,3.1% (inactive),
O=C(N/N=C1\CCCc2ccccc21)c1cccc(Br)c1,-12.7% (inactive),
CNC(=S)Nc1ccc(Nc2ccccc2)cc1,-5.3% (inactive),
COc1ccc(/C=C/c2ccc3c(Br)ccc(O)c3n2)cc1,32.5% (inactive),
COc1cc(OC)c(C2C(C#N)=C(C)NC(C)=C2C#N)c(C(=O)O)c1,-3.5% (inactive),
CC1(C)Cc2c(c(N3CCCC3)nc3sc4c(N5CCN(CCO)CC5)ncnc4c23)CO1,-8.9% (inactive),
O=C(Nc1cccc(S(=O)(=O)NC2=NCCC2)c1)c1cc(-c2ccco2)nc2ccccc12,61.9% (active),
COc1ccc(-c2nnc(SCC(=O)NCc3cccs3)n2C(C)C)cc1,-14.7% (inactive),
CCC(=O)Nc1ccc(C(=O)CSc2nc3ccccc3[nH]2)cc1,54.5% (active),
O=C(Nc1ccc(N2CCOCC2)cc1)Nc1ccc2nc(-c3ccco3)c(-c3ccco3)nc2c1,48.8% (inactive),
N#Cc1c(-c2ccccc2)cc(-c2ccco2)c(C#N)c1N,53.5% (active),
O=C(Nc1ccc(S(=O)(=O)Nc2nccs2)cc1)c1cccc(N2C(=O)c3ccccc3C2=O)c1,49.1% (inactive),
O=C(O)Cn1c(O)c(C=Nc2ccccc2)sc1=S,-17.7% (inactive) and -1.2% (inactive),
O=C(Nc1nnc(C2CC2)s1)C1CC(=O)N(c2ccc3c(c2)OCCO3)C1 (stereo not given),12.6% (inactive),
COC(=O)C1=C(N)Oc2c(oc(CO)cc2=O)C1c1ccccc1F (stereo not given),0.2% (inactive),
CC(=O)Nc1ccc(C(=O)Nc2ccc(S(=O)(=O)N3CCOCC3)cc2)cc1,-1.1% (inactive),
O=C(NNc1nc(-c2ccc(F)cc2)cs1)c1ccccc1,71.1% (active),
O=C(N/N=C/c1ccc[nH]1)c1ccc(O)cc1,38.2% (inactive),
Cc1ccc(OCC(=O)N/N=C/C=C/c2ccco2)cc1,53.6% (inactive),27.1

Compound,inhibition,inhibition [1] [%]
CC(=O)Nc1ccc(/C=N/Nc2ccc(C(=O)c3c(C)cc4ccccn34)cc2[N+](=O)[O-])cc1,50.4% (inactive),29.6
NNC(=O)c1cc(O)c(O)c(O)c1,63.1% (active),
COc1ccc(CN(CC(=O)NC(C)C)C(=O)CCC(=O)Nc2nccs2)cc1,9.7% (inactive),
O=C(NN1C(=O)C2CC=C(Cl)CC2C1=O)c1ccncc1 (stereo not given),61.5% (active),
COc1cc(/C=C2\SC(=N)N(c3ccc4c(c3)OCO4)C2=O)cc(OC)c1O,-8.5% (inactive),
CC(=O)c1ccc(N2CCN(C(=O)c3nn(C)c4c3CS(=O)(=O)c3ccccc3-4)CC2)cc1,9% (inactive),
CCCn1c(SCC(=O)N2c3ccc(F)cc3CCC2C)nnc1-c1ccccn1 (stereo not given),7% (inactive),
CCc1nn2c(=O)cc(COc3ccc(/C=C4\C(=N)N5N=C(C)SC5=NC4=O)cc3)nc2s1,60% (active),
CCCOC(=O)/C(=C\C=C\c1ccco1)NC(=O)c1ccccc1,66.6% (active),
Cc1ccc(NC(=O)c2nsc(Cl)c2Cl)cc1,18.9% (inactive),
O=C(/C=C/c1ccco1)Nc1nc(-c2ccccc2)cs1,26.4% (inactive),
COCCn1c(SCC(=O)Nc2ccc(NC(C)=O)cc2)nc2ccccc2c1=O,-7.5% (inactive),
N#CC1=C2SCN(Cc3ccco3)CN2C(=O)CC1c1ccccc1F (stereo not given),84.1% (inactive),33.2
CCCNC(=O)Cn1sc2nc(C)cc(C)c2c1=O,88.4% (active),
CC(=O)c1sc(NC(=O)CCN2C(=O)c3ccccc3C2=O)nc1C,14.5% (inactive),
O=C(NCc1nnc2c(C(F)(F)F)cc(Cl)cn12)c1ccc2c(c1)OCO2,9% (inactive),
COc1ccc(C2CC(=O)N3CN(c4ccc(C)c(Cl)c4)CSC3=C2C#N)cc1 (stereo not given),80.8% (inactive),11.1
CCOc1ccc(S(=O)(=O)NCc2cccnc2)cc1C(C)C,1.4% (inactive),
OCCN1CCN(c2ncnc3c2sc2nc(N4CCOCC4)c4c(c23)CCC4)CC1,3.4% (inactive),
COCCCN=C1NN=C(c2cc(C)n(Cc3ccco3)c2C)CS1,24.8% (inactive),
Cc1ccc2c(COC(=O)c3ccc(NC(=O)CC#N)cc3)cc(=O)oc2c1C,57.8% (inactive),36.4
Cc1ccc(C)c(N2CCN(C(=O)c3ccc4nc(-c5ccco5)c(-c5ccco5)nc4c3)CC2)c1,56.6% (inactive),15.5

# Source: PubChem BioAssay AID2073 (Sanford-Burnham Center for Chemical Genomics, 2009)
